Consider 32 molecules from PubChem BioAssay (EPA / NIEHS).

Assay [1] has as its target Bile acid receptor (Homo sapiens) (UniProt Q96RI1). Put plainly: ATG_FXR_TRANS: Attagene TRANS-FACTORIAL HepG2 Assay for Farnesoid X Receptor (FXR) (AID 2282979).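 Also: hits raise reporter mRNA above DMSO so AC50 marks FXR activation.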 To be noted: HepG2 Attagene TRANS FXR-GAL4 reporter transcription. Summed up:
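Chimeric FXR-GAL4 activity in transiently transfected human HepG2 liver cells is scored as induction of reporter mRNA after 24 h of dosing. Detection uses RT-PCR with fluorescent labelling and capillary electrophoresis, with DMSO serving as baseline.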

Assay [2] has as its target Oxysterols receptor LXR-beta (Homo sapiens) (UniProt P55055). The assay can be described thus: ATG_LXRb_TRANS: Attagene TRANS-FACTORIAL HepG2 Assay for human Liver X Receptor beta (LXRb) (AID 2282981). To be noted: HepG2 Attagene TRANS GAL4-LXRb reporter, mRNA. The method, boiled down:
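Gain-of-signal mRNA reporter endpoint, DMSO as negative control. Transiently transfected HepG2 cells carrying the NR-Gal4 chimera and GAL4-UAS reporter units were treated 24 h; transcripts quantified by RT-PCR and capillary electrophoresis fluorescence.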

Assay [3] deals with Hepatocyte nuclear factor 4-alpha (Homo sapiens) (UniProt P41235). The assay can be described thus: ATG_HNF4a_TRANS: Attagene TRANS-FACTORIAL HepG2 Assay for human Hepatocyte Nuclear Factor 4 alpha (HNF4a) (AID 2282982). As to conditions: HepG2 HNF4a transactivation reporter, mRNA readout. The method, boiled down:
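Gain-of-signal mRNA induction, relative to DMSO vehicle, was read after 24 h compound treatment of HepG2 cells bearing transfected GAL4-UAS reporters. Detection used RT-PCR, 6-FAM primer extension and capillary electrophoresis.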

The nature of assay [4]: ATG_M_06_TRANS: Attagene TRANS-FACTORIAL HepG2 Assay for M06 Transcription Factor (Internal Marker) (AID 2282983). To be noted: HepG2 Attagene TRANS M06 internal marker reporter. The method, boiled down: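 Measured by capillary electrophoresis of fluorescently labelled RT-PCR products, this endpoint reflects reporter mRNA in HepG2 cells harbouring exogenous NR-GAL4 reporter constructs after 24 h exposure, with DMSO as baseline.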

Assay [5] addresses Transcriptional activator Myb (Homo sapiens) (UniProt P10242). Put plainly: ATG_Myb_CIS: Attagene CIS-FACTORIAL HepG2 Assay for human Myeloblastosis (Myb) Proto-Oncogene Transcription Factor (AID 2282986; active = hit-call score of the fitted dose curve at least 0.9, where 1 is the maximum; inactive = score below 0.9). To be noted: HepG2 Attagene CIS-FACTORIAL Myb reporter transcription; actives raise or lower the signal. Summed up: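 HepG2, transient MRTU transfection (cis-element promoters, endogenous TF activity), 24 h compound exposure. Readout: reporter mRNA via RT-PCR, 6-FAM labeling, HpaI digest, capillary electrophoresis. Gain/loss fit vs DMSO.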

Assay [6] addresses Nuclear respiratory factor 1 (Homo sapiens) (UniProt Q16656). Put plainly: ATG_NRF1_CIS: Attagene CIS-FACTORIAL HepG2 Assay for human Nuclear Respiratory Factor 1 (NRF1) Orphan Gene (AID 2282987; active = hit-call score of the fitted dose curve at least 0.9, where 1 is the maximum; inactive = score below 0.9). As to conditions: HepG2 NRF1 cis-element reporter, Attagene multiplex; actives raise or lower the signal. Summed up:
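Endogenous NRF1-driven reporter transcription measured in transiently transfected human HepG2 liver cells. Readout: reporter mRNA by RT-PCR and capillary electrophoresis with fluorescence detection, 24 h post-dosing. Gain or loss of signal fitted relative to DMSO baseline.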

Assay [7] can be described thus: ATG_NFI_CIS: Attagene CIS-FACTORIAL HepG2 Assay for human Nuclear Factor I (NFI) (AID 2282989; active = hit-call score of the fitted dose curve at least 0.9, where 1 is the maximum; inactive = score below 0.9). As to conditions: HepG2 cis-regulatory reporter, NFI response element transcription; actives raise or lower the signal. The method, boiled down:
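HepG2 cells transiently transfected with cis-element-driven multiplexed reporter transcription units, dosed for 24 h. Reporter mRNA quantified by RT-PCR, fluorescent labelling, HpaI digestion and capillary electrophoresis; bidirectional fit versus DMSO baseline.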

Assay [8] in a line: ATG_M_32_TRANS: Attagene TRANS-FACTORIAL HepG2 Assay for M32 Transcription Factor (Internal Marker) (AID 2282984).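 Also: transcript level of a background control reporter unit measured by RT-PCR and capillary electrophoresis.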 To be noted: HepG2 Attagene TRANS M32 internal marker reporter. The method, boiled down: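 Capillary electrophoresis of 6-FAM-labelled reporter fragments gives the signal; data fitted for gain over DMSO negative control. Source: HepG2 cells bearing transient multiple reporter transcription units, 24 h exposure.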

For assay [9], the target named is Nuclear receptor subfamily 4 group A member 2 (Homo sapiens) (UniProt P43354). Put plainly: ATG_NURR1_TRANS: Attagene TRANS-FACTORIAL HepG2 Assay for human Nuclear Receptor Related Protein 1 (NURR1) (AID 2282985). As to conditions: HepG2 Attagene TRANS reporter, mRNA readout. The method, boiled down:
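HepG2 / transient MRTU transfection / 24 h compound exposure / RT-PCR + CE fluorescence of reporter mRNA / gain-of-signal vs DMSO.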

In assay [10] the target is Oxysterols receptor LXR-alpha (Homo sapiens) (UniProt Q13133). Put plainly: ATG_LXRa_TRANS: Attagene TRANS-FACTORIAL HepG2 Assay for human Liver X Receptor alpha (LXRa) (AID 2282980). As to conditions: HepG2 Attagene TRANS reporter, LXRa transactivation. Summed up: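 Transient HepG2 transfectants, 24 h dosing, RT-PCR/CE mRNA reporter quantitation; gain-of-signal vs DMSO.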

SMILES strings stand for the structures. Records with an inconclusive call do not appear. Calls of active or inactive are those of the source. The calls were made as follows, unless noted: active = hit-call score of the fitted dose curve at least 0.9, where 1 is the maximum; inconclusive = response in the unintended direction; inactive = score below 0.9.

Sequence of Bile acid receptor (Homo sapiens) (Q96RI1 whole entry, looked up, the tested form may be a part): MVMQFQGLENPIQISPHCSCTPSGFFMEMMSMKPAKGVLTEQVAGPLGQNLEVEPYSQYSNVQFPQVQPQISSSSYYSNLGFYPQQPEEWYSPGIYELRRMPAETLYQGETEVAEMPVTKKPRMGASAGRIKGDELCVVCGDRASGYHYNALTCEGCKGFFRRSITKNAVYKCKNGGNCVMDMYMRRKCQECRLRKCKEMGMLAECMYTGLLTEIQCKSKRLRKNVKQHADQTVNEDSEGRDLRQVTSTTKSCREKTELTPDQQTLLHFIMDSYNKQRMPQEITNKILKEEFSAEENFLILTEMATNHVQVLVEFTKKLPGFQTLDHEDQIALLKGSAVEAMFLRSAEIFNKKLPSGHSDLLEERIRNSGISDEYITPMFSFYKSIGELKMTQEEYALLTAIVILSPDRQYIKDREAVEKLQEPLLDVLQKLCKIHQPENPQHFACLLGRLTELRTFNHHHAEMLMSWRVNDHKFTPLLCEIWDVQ
Sequence of Nuclear receptor subfamily 4 group A member 2 (Homo sapiens) (P43354 whole entry, looked up): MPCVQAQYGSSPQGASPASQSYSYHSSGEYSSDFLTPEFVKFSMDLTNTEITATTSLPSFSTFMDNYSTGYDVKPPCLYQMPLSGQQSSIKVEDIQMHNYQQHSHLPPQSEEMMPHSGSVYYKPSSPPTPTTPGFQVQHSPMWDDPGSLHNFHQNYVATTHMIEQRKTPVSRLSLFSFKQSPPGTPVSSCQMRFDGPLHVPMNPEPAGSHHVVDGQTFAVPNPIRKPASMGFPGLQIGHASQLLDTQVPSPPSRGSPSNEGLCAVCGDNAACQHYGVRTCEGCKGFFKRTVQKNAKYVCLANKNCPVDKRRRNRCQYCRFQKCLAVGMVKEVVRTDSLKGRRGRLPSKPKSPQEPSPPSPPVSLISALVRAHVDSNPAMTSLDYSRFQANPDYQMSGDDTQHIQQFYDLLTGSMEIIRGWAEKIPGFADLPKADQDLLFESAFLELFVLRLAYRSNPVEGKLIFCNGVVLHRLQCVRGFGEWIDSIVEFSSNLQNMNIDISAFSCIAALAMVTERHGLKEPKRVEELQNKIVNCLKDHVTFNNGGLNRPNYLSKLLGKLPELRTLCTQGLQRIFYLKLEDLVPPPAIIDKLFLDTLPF
Sequence of Transcriptional activator Myb (Homo sapiens) (P10242 whole entry, looked up): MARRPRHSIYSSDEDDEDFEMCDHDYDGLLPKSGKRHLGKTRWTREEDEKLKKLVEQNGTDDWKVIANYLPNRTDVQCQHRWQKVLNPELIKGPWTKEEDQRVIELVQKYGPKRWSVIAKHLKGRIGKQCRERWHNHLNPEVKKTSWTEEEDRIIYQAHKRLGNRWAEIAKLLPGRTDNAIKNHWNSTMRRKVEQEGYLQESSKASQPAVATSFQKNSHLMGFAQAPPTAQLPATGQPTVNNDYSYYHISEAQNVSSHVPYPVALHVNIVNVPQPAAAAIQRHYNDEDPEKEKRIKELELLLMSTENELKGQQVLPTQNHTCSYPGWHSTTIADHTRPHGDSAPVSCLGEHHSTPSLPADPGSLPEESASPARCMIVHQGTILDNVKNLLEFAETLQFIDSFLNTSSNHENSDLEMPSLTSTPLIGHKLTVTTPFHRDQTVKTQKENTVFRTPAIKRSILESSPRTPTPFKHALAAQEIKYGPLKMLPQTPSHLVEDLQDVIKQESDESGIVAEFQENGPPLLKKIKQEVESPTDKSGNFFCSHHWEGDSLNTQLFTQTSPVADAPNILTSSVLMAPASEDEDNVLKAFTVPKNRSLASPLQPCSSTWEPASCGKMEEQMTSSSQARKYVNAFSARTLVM
Sequence of Hepatocyte nuclear factor 4-alpha (Homo sapiens) (P41235 whole entry, looked up, the tested form may be a part): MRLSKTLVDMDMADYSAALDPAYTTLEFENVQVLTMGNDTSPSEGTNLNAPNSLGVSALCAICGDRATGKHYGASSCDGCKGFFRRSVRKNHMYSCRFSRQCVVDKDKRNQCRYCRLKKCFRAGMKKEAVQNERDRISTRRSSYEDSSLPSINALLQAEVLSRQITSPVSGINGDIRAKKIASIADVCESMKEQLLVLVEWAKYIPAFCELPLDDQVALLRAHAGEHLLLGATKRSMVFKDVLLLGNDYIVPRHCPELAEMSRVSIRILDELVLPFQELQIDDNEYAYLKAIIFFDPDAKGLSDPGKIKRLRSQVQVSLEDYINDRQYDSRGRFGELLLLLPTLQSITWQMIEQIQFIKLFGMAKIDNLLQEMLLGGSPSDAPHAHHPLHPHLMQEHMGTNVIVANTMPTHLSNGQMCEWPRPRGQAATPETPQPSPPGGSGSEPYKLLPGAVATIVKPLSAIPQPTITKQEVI
Sequence of Nuclear respiratory factor 1 (Homo sapiens) (Q16656 whole entry, looked up): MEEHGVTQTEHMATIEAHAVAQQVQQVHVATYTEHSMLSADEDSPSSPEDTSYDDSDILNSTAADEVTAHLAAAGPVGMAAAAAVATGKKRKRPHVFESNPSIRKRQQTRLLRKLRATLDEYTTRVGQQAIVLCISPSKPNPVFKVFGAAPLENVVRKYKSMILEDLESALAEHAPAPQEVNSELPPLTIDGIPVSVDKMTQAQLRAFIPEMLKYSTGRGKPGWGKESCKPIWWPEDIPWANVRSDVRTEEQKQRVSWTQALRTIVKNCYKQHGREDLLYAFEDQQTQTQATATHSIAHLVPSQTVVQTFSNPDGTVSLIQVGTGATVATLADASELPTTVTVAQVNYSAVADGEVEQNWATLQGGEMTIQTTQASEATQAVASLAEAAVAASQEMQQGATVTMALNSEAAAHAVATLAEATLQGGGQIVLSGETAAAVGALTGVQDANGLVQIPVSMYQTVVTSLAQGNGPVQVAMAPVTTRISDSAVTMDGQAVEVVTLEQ
Sequence of Oxysterols receptor LXR-beta (Homo sapiens) (P55055 whole entry, looked up, the tested form may be a part): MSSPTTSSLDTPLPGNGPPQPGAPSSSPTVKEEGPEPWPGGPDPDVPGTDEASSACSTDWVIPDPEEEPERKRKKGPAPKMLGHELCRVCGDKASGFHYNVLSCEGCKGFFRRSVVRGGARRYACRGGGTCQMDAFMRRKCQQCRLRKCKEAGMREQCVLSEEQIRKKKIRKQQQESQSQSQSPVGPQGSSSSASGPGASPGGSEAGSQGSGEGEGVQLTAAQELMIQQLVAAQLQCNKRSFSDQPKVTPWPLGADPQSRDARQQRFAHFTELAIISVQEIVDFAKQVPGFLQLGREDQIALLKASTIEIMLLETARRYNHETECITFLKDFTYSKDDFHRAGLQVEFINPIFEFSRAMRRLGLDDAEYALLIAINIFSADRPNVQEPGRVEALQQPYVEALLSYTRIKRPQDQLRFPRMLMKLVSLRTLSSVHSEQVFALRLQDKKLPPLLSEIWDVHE
Sequence of Oxysterols receptor LXR-alpha (Homo sapiens) (Q13133 whole entry, looked up): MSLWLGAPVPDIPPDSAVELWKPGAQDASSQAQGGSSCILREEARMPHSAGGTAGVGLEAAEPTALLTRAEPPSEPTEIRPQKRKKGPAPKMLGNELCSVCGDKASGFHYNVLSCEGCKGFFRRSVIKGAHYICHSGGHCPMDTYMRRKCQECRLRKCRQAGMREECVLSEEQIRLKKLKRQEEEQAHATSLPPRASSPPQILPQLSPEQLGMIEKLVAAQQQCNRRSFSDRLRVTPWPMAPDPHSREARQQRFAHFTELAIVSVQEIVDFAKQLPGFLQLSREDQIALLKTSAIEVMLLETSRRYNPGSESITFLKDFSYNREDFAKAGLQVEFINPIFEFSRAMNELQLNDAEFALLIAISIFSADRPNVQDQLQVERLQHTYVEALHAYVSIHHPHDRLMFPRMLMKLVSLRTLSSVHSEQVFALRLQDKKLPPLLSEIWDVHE

With `CCC(C)=O`, the molecule was called inactive in [1], in assay [2], in assay [3], in assay [4], in assay [5] and in assay [6]. Further, the molecule was called inactive in assay [7].
Take `FC(F)(F)COCC(F)(F)F`: the molecule was classed as inactive in assay [1], in assay [2], in assay [4], in assay [8], in assay [5] and in [7].
As to `NC(=S)NNC(N)=S`, the molecule was classed as inactive in assay [1], in assay [2], in assay [3], in assay [8], in assay [5] and in [7].
With `CC(C)=CCCC(C)CCOC=O` (stereo unspecified), the molecule was classed as inactive in assay [1], in assay [3], in assay [4], in [8], in assay [5] and in assay [6]. Further, the call in [7] was inactive.
For the molecule `COc1ccccc1[N+](=O)[O-]`, the molecule was called inactive in [1], in assay [2], in assay [4], in assay [5], in assay [6] and in assay [7].
For `O=C(CC(=O)c1ccccc1)c1ccccc1`, the outcome in [1], in [4], in assay [8] and in [9] was inactive. Further, the AC50 in assay [5] was 100 µM (active); in [6], 176 µM (active); in [7], 100 µM (active).
As to `COc1ccc(COC(C)=O)cc1`, the molecule was classed as inactive in assay [1], in assay [2], in [3], in assay [4], in assay [5] and in assay [6]. For the same molecule, the result in assay [7] was inactive.
Turning to `CCCCCCCCCCCCCC(=O)OCC(O)CO` (stereo unspecified), the outcome in assay [1], in assay [2], in [3], in assay [4], in assay [8] and in assay [5] was inactive. Also, the outcome in [6] and in assay [7] was inactive.
As for `Cc1cc(C)nc(NS(=O)(=O)c2ccc(N)cc2)n1`, the molecule was classed as inactive in assay [1], in assay [2], in assay [3], in assay [4], in [8] and in assay [9]. Further, the molecule was classed as inactive in [5], in [6] and in assay [7].
For `CCCCCCCCCCCCS(=O)(=O)Cl`, the molecule was classed as inactive in [1], in assay [3], in [8], in [5], in assay [6] and in assay [7].
Turning to `CCCCCCCCC=CCCCCCCCC1=NCCN1CCO`, the molecule was classed as inactive in assay [1], in assay [2], in [3], in assay [4], in assay [5] and in assay [6]. Besides, the AC50 in assay [7] was 6.21 µM (active).
In the case of `CCCCC1CCC(O)CC1` (stereo unspecified), the molecule was called inactive in assay [1], in [3], in assay [4], in [8], in assay [9] and in assay [5]. The outcome in assay [6] and in assay [7] was inactive.
Turning to `Nc1ccccc1[N+](=O)[O-]`, the result in [1], in assay [4], in assay [8], in [9], in [5] and in [6] was inactive. For the same molecule, the molecule was classed as inactive in assay [7].
With `CC(=O)CC(=O)Nc1ccccc1`, the outcome in [1], in [2], in [3], in [4], in [9] and in assay [5] was inactive. Further, in assay [6], the outcome was inactive.
In the case of `CC(=O)CC(=O)Nc1ccc(C)cc1C`, the molecule was classed as inactive in assay [1], in assay [2], in assay [3], in assay [4], in assay [8] and in assay [5]. The call in [6] and in assay [7] was inactive.
Consider `O=C(O)CNc1ccccc1`, for which the result in assay [1], in assay [2], in assay [4], in assay [8], in [5] and in assay [6] was inactive. The molecule was called inactive in assay [7].
Take `C=C(C)C(=O)OCC(CC)(COC(=O)C(=C)C)COC(=O)C(=C)C`: the call in [1], in assay [2], in assay [3], in assay [4], in assay [8] and in assay [9] was inactive. The call in assay [5], in assay [6] and in assay [7] was inactive.
For `CCNCCO`, the call in assay [1], in assay [3], in [4], in [9], in [5] and in assay [6] was inactive. Besides, the outcome in assay [7] was inactive.
For `CCC1(c2ccccc2)C(=O)NCNC1=O`, the molecule was classed as inactive in [1], in assay [3], in assay [4], in [8], in [5] and in assay [6]. Besides, the call in assay [7] was inactive.
Regarding `O=C(CS)OCCOC(=O)CS`, the molecule was classed as inactive in assay [1], in assay [3], in assay [4], in assay [5], in assay [6] and in assay [7]. The AC50 in assay [9] was 52.4 µM (active).
As to `COC(=O)Nc1ccc(Cl)c(Cl)c1`, the outcome in [1], in assay [2], in [3], in [4], in assay [8] and in assay [5] was inactive. Besides, the call in assay [6] and in [7] was inactive. The AC50 in assay [9] was 79.9 µM (active).
`CCCOCCO`: the outcome in assay [1], in assay [3], in assay [4], in assay [8], in assay [9] and in assay [5] was inactive. The result in assay [6] and in assay [7] was inactive.
On to `Oc1c(Cl)cc(Cl)c(Cl)c1Cc1c(O)c(Cl)cc(Cl)c1Cl`, for which, in assay [1], the AC50 is 17.6 µM (active). For the same molecule, the outcome in assay [2], in assay [3], in [5], in [6] and in [7] was inactive.
Consider `CC(C)(C)CC(C)(C)c1ccc(OCCOCC[N+](C)(C)Cc2ccccc2)cc1`, for which the molecule was classed as inactive in assay [1], in assay [3], in assay [8], in [5], in [6] and in assay [7].
Consider `Nc1ccc(N)c2c1C(=O)c1ccccc1C2=O`, for which the call in assay [1], in [3], in [8], in assay [5] and in assay [6] was inactive.
On to `CCCCN(CCCC)C(=O)N(CCCC)CCCC`, for which the concentration at half-maximal activity (AC50) is 15.6 µM (active) in assay [1], 42.9 µM (active) in assay [9], 40.2 µM (active) in assay [6] and 60.3 µM (active) in [7]. Besides, the call in [4], in [8] and in assay [5] was inactive.
As to `NCc1ccco1`, the result in assay [1], in assay [3], in assay [8], in [5], in assay [6] and in [7] was inactive.
Take `CC1=C(Br)C(=O)C(Br)=C/C1=C(/c1ccccc1S(=O)(=O)O)c1cc(Br)c(O)c(Br)c1C`: the molecule was called inactive in [1], in assay [4], in assay [9] and in [5].
For the molecule `Nc1ccc(NCCO)c([N+](=O)[O-])c1`, the outcome in assay [10], in assay [2], in assay [3], in [4], in assay [9] and in assay [5] was inactive. Besides, the call in assay [6] and in assay [7] was inactive.
For `C=C(C)[C@@H]1CC=C(C)C(=O)C1`, the molecule was classed as inactive in assay [10], in assay [2], in assay [3], in assay [8], in assay [9] and in assay [5]. The molecule was called inactive in assay [6] and in assay [7].
For `Clc1ccc(C(c2ccccc2Cl)C(Cl)Cl)cc1` (stereo unspecified), the call in assay [1], in [4], in [8] and in assay [5] was inactive. The AC50 was 44.2 µM (active) in assay [6] and 34.7 µM (active) in assay [7].
Consider `CCCCCCCCN1CCCC1=O`, for which the outcome in [1], in [4], in assay [5], in [6] and in assay [7] was inactive.
